Measurements published in PubChem BioAssay (NCI).
This is part of a sample that, as a whole, favours compounds with a hit. Of some 83,000 tested, about 20% had one in any assay.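 Each cell line was grown in a 96-well plate and treated with one concentration of compound for 48 hours. Values below 10 were considered active.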 A number with no mark means an inactive call. The source made the active and inactive calls.

Tests used:
Assay in all cases: NCI-60 one-dose screen, 48 h (100 = growth as untreated, 0 = no growth, -100 = all killed)
Details in all cases: 10 µM unless noted
SR leukemia = test system: SR leukemia
RPMI-8226 leukemia = test system: RPMI-8226 leukemia
OVCAR-8 ovarian = test system: OVCAR-8 ovarian
OVCAR-5 ovarian = test system: OVCAR-5 ovarian
OVCAR-4 ovarian = test system: OVCAR-4 ovarian
SK-OV-3 ovarian = test system: SK-OV-3 ovarian
IGROV1 ovarian = test system: IGROV1 ovarian
OVCAR-3 ovarian = test system: OVCAR-3 ovarian
HS 578T breast = test system: HS 578T breast
NCI/ADR-RES ovarian = test system: NCI/ADR-RES ovarian
T-47D breast = test system: T-47D breast
BT-549 breast = test system: BT-549 breast
MDA-MB-435 melanoma = test system: MDA-MB-435 melanoma
SW-620 colon = test system: SW-620 colon
MCF7 breast = test system: MCF7 breast
HCT-116 colon = test system: HCT-116 colon
HCC-2998 colon = test system: HCC-2998 colon
KM12 colon = test system: KM12 colon

SMILES	growth (SR leukemia)	growth (RPMI-8226 leukemia)	growth (OVCAR-8 ovarian)	growth (OVCAR-5 ovarian)	growth (OVCAR-4 ovarian)	growth (SK-OV-3 ovarian)	growth (IGROV1 ovarian)	growth (OVCAR-3 ovarian)	growth (HS 578T breast)	growth (NCI/ADR-RES ovarian)	growth (T-47D breast)	growth (BT-549 breast)	growth (MDA-MB-435 melanoma)	growth (SW-620 colon)	growth (MCF7 breast)	growth (HCT-116 colon)	growth (HCC-2998 colon)	growth (KM12 colon)
COc1ccc(Nc2nnc(-c3ccc(OC)c(OC)c3)o2)cc1	86.6%	92.1%	90.9%	100%	89.2%	98%	78.7%	91.4%	94.2%	89.2%	79.1%	61.8%	109%	97.7%	90.9%	77.8%	120%	85.1%
CCCn1cc2c(=O)nc3sc(Cc4ccccc4)c(C)n3c2n1	73.8%	99.5%	91.8%	111%	99%	104%	105%	99.3%	99.5%	96.7%	84.8%	106%	106%	101%	91.6%	102%	104%	94.4%
CCCNc1nc2ccccc2c2c1S(=O)(=O)c1ccc(Cl)cc1C2=O	8.34% (active)	-10.2% (active)	3.78% (active)	8% (active)	13.1%	32.2%	24.6%	-17% (active)	7.32% (active)	8.31% (active)	-1.34% (active)	23%	12.2%	-4.27% (active)	8.27% (active)	5.94% (active)	16.2%	17.1%
CC(C)COc1nc2c(c(=O)n(C)c(=O)n2C)n1C	90.8%	110%	-6.67% (active)	112%	97.7%	90.7%	109%	106%	100%	99.8%	88.6%	103%	104%	102%	86.4%	107%	102%	99.5%
c1ccc2cc(C[n+]3ccn(CCCCCCCCCCn4cc[n+](Cc5ccc6ccccc6c5)c4)c3)ccc2c1	-45.2% (active)	9.87% (active)	11.1%	12.8%	12.5%	-17.1% (active)	-26.1% (active)	4.99% (active)	-1.11% (active)	99.5%	-0.597% (active)	-39.6% (active)	18.2%	23.2%	15.7%	13.3%	25.2%	-5.93% (active)
N#CC1=C(c2ccccc2)Nc2c(c(-c3ccc(Cl)cc3)nn2-c2ccccc2)C12C(=O)Nc1ccc(Cl)cc12 (centres undefined)	53.9%	47.4%	84%	82.6%	87.8%	90.8%	57.1%	88.1%	62.2%	87.8%	55.8%	76.2%	45.3%	85.9%	54.9%	65.5%	90.6%	83%
CC(=O)O[C@@H]1C[C@]2(C(C)C)O[C@@]1(C)[C@@H]1CCC(C)=C1[C@@H]2OC(=O)/C=C/c1ccccc1	73.6%	76.6%	67.5%	98.1%	79.1%	89.3%	94.9%	89.7%	20%	71.9%	76.8%	105%	91.9%	90.6%	83.9%	88.5%	103%	92.8%
CC(C)Cn1cnc2c(=O)[nH]c(N)nc21	90.3%	104%	97%	110%	103%	78%	104%	109%	106%	105%	85.3%	98.5%	109%	106%	86.7%	101%	104%	106%
